Rows were chosen to be rich in hits. Some 3.3% of all compounds tested hit in one or more screens of this group.
CASP6 VEID inh = blocks human caspase-6 cleavage activity. P55212. 350,000 tested, 0.53% active. inhibition, % at 12.5 µM. AID 686996. purified caspase-6, Z-VEID-R110 cleavage fluorescence;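 active = mean inhibition across replicates at least about 35%, with every replicate also reaching that limit, limit read from the data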;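 note: 0% = median of neutral control wells and 100% = no fluorescence left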
Target sequence (P55212 24-179 limits assumed): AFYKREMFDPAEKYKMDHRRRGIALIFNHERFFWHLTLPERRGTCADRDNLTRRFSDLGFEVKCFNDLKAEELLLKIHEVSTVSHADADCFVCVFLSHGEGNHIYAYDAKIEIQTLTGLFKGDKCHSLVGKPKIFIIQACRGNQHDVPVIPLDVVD
Target sequence (P55212 194-293 limits assumed): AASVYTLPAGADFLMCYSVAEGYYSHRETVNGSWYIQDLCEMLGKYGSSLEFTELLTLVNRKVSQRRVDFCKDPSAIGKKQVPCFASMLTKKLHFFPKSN
ERAP1 inh = blocks human ERAP1 aminopeptidase activity. inhibition, % at 10.7 µM. Q9NZ08. 340,000 tested, 0.15% active. recombinant ERAP1, Leu-AMC fluorescence, 60 min;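 active = mean replicate inhibition of at least 30%, or all replicates individually reaching that 30% level; inactive = mean below 30% and not every replicate reaching it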;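 note: 0% = neutral control wells and 100% = L-leucinethiol positive control wells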
GSIS activator = primary screen for activators of insulin secretion dependent on glucose, INS-1E cells, GLuc reporter luminescence. INS-1E GLuc reporter insulin secretion, 2-3 h. activation, % at 16.6 µM. 370,000 tested, 0.61% active. AID 743287;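 active = lowest replicate activation of at least 40%, so every replicate reaches that level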;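 note: 0% = median of neutral control wells and 100% = median of IBMX positive control wells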
FGF22 binding = shifts melting point of recombinant human FGF22. AID 651658. 340,000 tested, 1.5% active. activity (Tm shift, normalised), % at 9.99 µM. Q9HCT0. recombinant FGF22 thermal shift, SYPRO orange fluorescence; percent of sucrose octasulfate shift, DMSO zero;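 active = mean Tm shift, scaled 0 neutral to 100 positive control, at about 1.3% or above, every replicate too, limit read from the data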
SIRT5 inh = sirtuin-5 (human) deacylase inhibition; Q9NXA8; Purified SirT5, succinyl-peptide AMC, trypsin-coupled fluorescence; inhibition, % at 15 µM; 330,000 tested, 1.1% active; AID 652115; in the data active = inhibition above about 15%
Target sequence (Q9NXA8 whole entry, looked up): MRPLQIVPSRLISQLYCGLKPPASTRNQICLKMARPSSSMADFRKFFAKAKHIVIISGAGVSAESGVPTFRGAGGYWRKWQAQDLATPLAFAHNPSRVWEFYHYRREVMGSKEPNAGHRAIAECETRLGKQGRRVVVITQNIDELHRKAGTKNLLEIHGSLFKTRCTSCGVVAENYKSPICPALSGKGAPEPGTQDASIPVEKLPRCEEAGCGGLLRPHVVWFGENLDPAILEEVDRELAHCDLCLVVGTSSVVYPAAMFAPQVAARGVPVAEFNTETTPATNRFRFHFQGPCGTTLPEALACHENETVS
An asterisk follows results filed as active; · = no result given; ! = not confirmed by another sample.

SMILES | CASP6 VEID inh | ERAP1 inh | GSIS activator | FGF22 binding | SIRT5 inh
CO[C@@H]1CN(C)C(=O)c2ccc(NC(=O)c3cccc(F)c3)cc2OC[C@@H](C)N(C(C)=O)C[C@H]1C | · | · | -2 | · | ·
O=C(O)Cn1c2c(c3ccccc31)CSc1ccc(Cl)cc1-2 | 26 | 9 | -2 | 1.9* | 8
Cc1ccccc1-c1ccc2c(c1)O[C@@H](CN(C)Cc1ccncc1)[C@H](C)CN([C@@H](C)CO)S2(=O)=O | -1 | 2 | -29 | 0 | 0
Cc1cccc(OCC(=O)NCC(=O)N/N=C/c2ccc(O)cc2O)c1 | 3 | -1 | 15 | 0 | 2
CCS(=O)(=O)c1nc(S(=O)(=O)c2ccc(Cl)cc2)c(N2CCOCC2)s1 | 38* | 0 | 10 | 0 | -4
Nc1cccc(S(=O)(=O)c2ccc(N)c(N)c2)c1 | 2 | 5 | -17 | 43* | 0
Cc1ccc(C)c2[nH]c(=O)c(CN(Cc3ccco3)C(=S)NCC3CCCO3)cc12 (configuration not stated) | 9 | 2 | -17 | 43* | -7
O=C(C[C@H]1C/C=C\CC[C@H](Cc2ccc(F)cc2)C(=O)O[C@@H](c2ccccc2)CNC1=O)N[C@@H](CO)Cc1ccccc1 | 0 | 4 | · | 44* | -2
CC(C)NC(=O)COC(=O)c1ccccc1C(=O)c1ccccc1 | -4 | -5 | 8 | 44* | -12
CCS(=O)(=O)c1nc(S(=O)(=O)c2ccc(Cl)cc2)c(N2CCC3(CC2)OCCO3)s1 | 0 | 4 | 2 | 43* | -6
O=C(Nc1ccc(F)cc1)N[C@@H]1CC[C@@H](CC(=O)N2CCOCC2)O[C@@H]1CO | · | · | 19 | 0 | -4
Cc1cc(=O)[nH]c2c3ccccc3nn12 | -2 | -3 | 8 | 44* | -7
CCCNC(=O)N[C@@H]1CC[C@H](CC(=O)NCCc2ccccc2)O[C@@H]1CO | -1 | -2 | 14 | 0 | 0
CN(C)CC(=O)Nc1ccc2c(c1)C(=O)N(C)[C@H]1CC[C@H](CC(=O)Nc3ccc(F)cc3)O[C@@H]1CO2 | · | · | -6 | · | ·
CN(C)Cc1ccc(CNC(=O)c2ccc(Cl)c(S(=O)(=O)NC3CC3)c2)cc1 | -11 | 0 | 8 | 0 | 0
O=C(/C=C/c1ccco1)Oc1ccc(C(=S)N2CCOCC2)cc1 | 2 | 16 | -11 | 0 | 5
Cc1ccccc1-c1ccc(C2[C@@H]3CN(C(=O)Nc4cccc(F)c4)C[C@H]2N3)cc1 (some centres not stated) | 2 | -5 | 93*! | · | 10
O=C(N/C(=C/c1ccccc1)C(=O)N1CCOCC1)c1ccc([N+](=O)[O-])cc1 | 1 | -1 | -3 | 0 | 14
CC1C(=O)N2CCCc3cc(S(=O)(=O)NCCc4ccccc4)cc1c32 (configuration not stated) | · | -1 | 12 | 0 | 72*
O=C(NCc1ccccc1)c1nc(S(=O)(=O)Cc2ccccc2)ncc1Cl | 10 | -4 | 42 | 0 | -1
CCN(CC)CCSc1nc(O)c(-c2ccccc2)c(=O)n1-c1ccccc1 | -3 | 0 | 3 | 0 | 16*
COc1cc2c(cc1OC)-c1cc(Nc3ccc(C(=O)O)cc3)nc(=O)n1CC2 | 41* | 4 | -8 | 0 | 14
COc1ccc2c3c(n(C)c2c1)[C@@H](CO)N(C(=O)Nc1ccc(F)cc1)CC31CCN(Cc2cccnc2)CC1 | · | · | -23 | · | ·
COc1ccc(NC(=S)NC(=O)/C=C/c2ccco2)c(OC)c1 | 0 | 2 | 4 | 0 | 1
CCOC(=O)NCN1C(=O)C2C3C=CC(C3)C2C1=O (configuration not stated) | · | · | 9 | · | ·
SMILES | CASP6 VEID inh | ERAP1 inh | GSIS activator | FGF22 binding | SIRT5 inh
O=C1CN(S(=O)(=O)Cc2ccccc2)C[C@@H]2[C@H](c3ccc(C#Cc4ccc(F)cc4)cc3)[C@@H](CO)N12 | -1 | 0 | 9 | · | 8
CCOC(=O)c1[nH]c2ccccc2c1NC(=O)c1ccc2c(c1)OCO2 | 3 | -4 | · | 0 | -3
O=C(COC(=O)c1cc(=O)[nH]c2ccccc12)NC1CCCC1 | 18 | -7 | 40 | 0 | 25*
CC1CN(C(=O)c2cc3c(=O)n4ccccc4nc3n2C)CC(C)O1 (configuration not stated) | 2 | 38* | 3 | 0 | -63
CC1=Nc2ccc(Br)cc2C(c2ccccc2)N1CC(=O)NN (configuration not stated) | -3 | 3 | -11 | 43* | -4
COCC(=O)N(C)C[C@@H]1Oc2cc(-c3cccnc3)ccc2S(=O)(=O)N([C@H](C)CO)C[C@@H]1C | -3 | -2 | 11 | 0 | -3
N#C[C@H]1[C@@H](c2ccccc2-c2ccccc2)[C@@H](CO)N1C(=O)Cc1cccnc1 | · | · | 12 | · | ·
COc1nc(C)c2cc(C)oc2n1 | 51* | -4 | 1 | 0 | -4
NC(=S)NN=C1CCC2(CCCCC2)CC1 | 0 | 2 | 22 | 0 | 25*
O=C(C[C@H]1CC[C@H]2NC[C@H](O)COC[C@@H]2O1)NCc1ccc(Oc2ccccc2)cc1 | -1 | 2 | 1 | 0 | -2
Cc1nc2sc(-c3ccccc3)cc2c(=O)n1N | 3 | -3 | 7 | 0 | 2
Cc1ccc(OC(=O)N(C)C[C@@H]2OCc3ccccc3-c3ccccc3C(=O)N([C@@H](C)CO)C[C@H]2C)cc1 | 2 | 0 | 4 | 0 | 7
O=C1CN(C(=O)/C=C/c2ccc(Cl)cc2Cl)CCN1 | 5 | -3 | 3 | 0 | 2
COc1cc(/C=C/C(=O)O)ccc1S(=O)(=O)N1CCCc2ccccc21 | 2 | -5 | 2 | 43* | 0
CO[C@@H]1CN(C)C(=O)c2ccc(NC(=O)c3cnccn3)cc2OC[C@@H](C)N(C)C[C@@H]1C | -12 | -1 | 3 | · | 1
CC1(C)CN(c2ccccc2)N(C(=O)c2ccc(F)cc2)C1=O | 1 | 3 | 8 | 0 | 24*
CCn1c(SCC(=O)Nc2ccc(C(C)=O)cc2)nnc1C1CC1 | 5 | 3 | 10 | 0 | 16*
CCOc1ccc(-c2nc(CSc3nnc(N)s3)cs2)cc1OC | · | · | 57* | · | ·
Clc1ccc(-c2cc(CN3CCCCC3)no2)cc1Cl | -1 | 0 | -6 | 0 | -5
CC1CCc2[nH]c3ccc(C(=O)O)cc3c2C1 (configuration not stated) | 48* | 1 | 0 | 0 | -9
Cc1noc(C)c1NC(=O)Nc1ccc2c(c1)C(=O)N([C@H](C)CO)C[C@@H](C)[C@H](CN(C)S(=O)(=O)c1cn(C)cn1)OCCCC[C@H](C)O2 | 0 | 2 | 21 | -1 | 2
